# From ChEMBL document CHEMBL4513135, “CO-ADD screening of IQOG CSIS (Spain) compounds”
# Several values for one entry are separate records, joined by “and”; a condition that tells them apart may be missing. Equal values may be shown once. Potency and affinity values are given separately.
# Legend:
# Klebsiella pneumoniae = details: Concentration 32 ug.mL-1, ASSAY_TEST Inhibition of Bacterial Growth, detection method Absorption (OD600), MEDIA CAMHB, plate type 384well, NBS, CORNING #3640, time 18 hr
# Candida albicans = details: 32 ug/mL
# Cryptococcus neoformans = details: Concentration 32 ug.mL-1, ASSAY_TEST Inhibition of Fungal Growth, detection method Resazurin, Absorption (OD600-OD570), plate type 384well, NBS, CORNING #3640
SMILES,Inhibition (Klebsiella pneumoniae) [%],Inhibition (Candida albicans),Inhibition (Cryptococcus neoformans) [%],Inhibition (Klebsiella pneumoniae; 32 ug/mL),Inhibition (Cryptococcus neoformans; 32 ug/mL)
C#CCNc1nc(NCCC2CCN(Cc3ccccc3)CC2)c(C#N)cc1C#N,-4.95,3.57%,-89.93,–,–
COc1cc(CCC(N)=O)ccc1O,11.33,-0.74%,-2.02,–,–
N#Cc1cc(C#N)c(NC2CCN(Cc3ccccc3)CC2)nc1N,–,1.61% and 2.76%,–,9.31% and 4.29%,-42.03% and -48.76%
CSC1=NC2(CC2c2ccccc2)C(=O)N1 (configuration not stated),20.57,-0.24%,1.03,–,–
COc1cc(Br)c(C=O)cc1OC,3.95,3.94%,-3.9,–,–
CNC(=O)c1c(Cl)c2cc(OCc3ccccc3)ccc2n1C,13.13,4.9%,-46.6,–,–
N#Cc1cc(C#N)c(Cl)nc1Cl,2.35,33.1%,24.8,–,–
COc1ccc(C2c3ccc4ccccc4c3Oc3nc4c(c(N)c32)CCCC4)c(OC)c1 (configuration not stated),4.09,0.01%,-0.17,–,–
CCOC(=O)C1=C(C)OC(N)=C(C#N)C1c1ccncc1 (configuration not stated),10.54,-1.5%,-58.29,–,–
N#Cc1ccc(Br)cc1N,26.43,18%,-4.02,–,–
ClCCC1CCN(Cc2ccccc2)CC1,14.5,6.52%,-7.64,–,–
CCOC(=O)/C(=C\c1ccccc1)C(=O)c1ccccc1,-3.55,3.73%,-2.93,–,–
C#CCN(C)c1cc(C)nc(C)n1,18.17,5.55%,-42.1,–,–
Nc1c2c(nc3c1C(c1c(Cl)cccc1Cl)c1ccc4ccccc4c1O3)CCCC2 (configuration not stated),14.02,-1.13%,-7.78,–,–
O=C(O)n1ccc2ccccc21,4.22,4.1%,-3.58,–,–
N#Cc1c(Cl)nc(Sc2ccccc2)c(C#N)c1-c1ccccc1,-3.62,2.71%,-38.87,–,–
Nc1c2c(nc3c1C(c1ccc(O)cc1)c1c(ccc4ccccc14)O3)CCCC2 (configuration not stated),8.92,2.15%,-0.6,–,–

SMILES,Inhibition (Klebsiella pneumoniae) [%],Inhibition (Candida albicans),Inhibition (Cryptococcus neoformans) [%],Inhibition (Klebsiella pneumoniae; 32 ug/mL),Inhibition (Cryptococcus neoformans; 32 ug/mL)
Cc1cnc2ccc(Cl)cn12,22.77,0.97%,1.56,–,–
COc1cc(C=NNC(=O)Cc2c[nH]c3ccccc23)ccc1O,-2.6,0.74%,-1.83,–,–
CCOC(=O)C1=C(C)Nc2nc3c(c(N)c2C1c1ccc([N+](=O)[O-])cc1)CCCC3.Cl (configuration not stated),18.29,1.72%,-58.17,–,–
CC(=O)C(=Cc1ccccc1)C(=O)O[C@H]1C[C@H](C)CC[C@H]1C(C)C,13.75,10.8%,-6.7,–,–
COc1ccc2cc(C3C4=C(CC(C)(C)CC4=O)Oc4nc5c(c(N)c43)CCCCC5)c(Cl)nc2c1 (configuration not stated),4.86,23%,-4.18,–,–
CN1C/C(=C\Cl)n2c1c(C#N)cc(C#N)c2=O,5.49,1.11%,-52.5,–,–
N#Cc1c(N)nc(N)c(C#N)c1-c1ccccc1,13.82,1.47%,-29.88,–,–
COc1ccc2cc(C3C4=C(CC(C)(C)CC4=O)Oc4nc5c(c(N)c43)CCCC5)c(Cl)nc2c1 (configuration not stated),5.45,7.25%,-9.09,–,–
CCOC(=O)c1cn(C)c2ccccc12,12.15,7.9%,-4.62,–,–
C/C(Cc1ccccc1)=N\NC(=O)c1c[nH]c2ccccc12,-16.37,5.16%,2.61,–,–
CCOC(=O)C1=C(C)Oc2nc3c(c(N)c2C1c1ccc(O)c(OC)c1)CCC3 (configuration not stated),2.99,0.9%,-66.64,–,–
C=C1CN(C)c2c(C#N)c(-c3ccccc3)c(C#N)c(=O)n21,-0.48,3.72%,-24.16,–,–
COc1cccc(C2C(C#N)=C(N)Oc3c2ccc2ccccc32)c1 (configuration not stated),8.5,3.73%,-38.21,–,–
COc1cccc(C2C(C#N)=C(N)Oc3[nH]nc(C)c32)c1 (configuration not stated),26.54,0.08%,-0.28,–,–
COc1ccc(-c2cc(-c3cc4ccc(OC)cc4nc3Cl)cc(=O)[nH]2)cc1,4.32,-0.61%,-66.65,–,–
C#CCNC(=O)c1cc2cc(OCCCC3CCN(Cc4ccccc4)CC3)ccc2[nH]1,4.92,1.71%,-106.43,–,–
COc1ccc(C=C2N=C(SC)N(C)C2=O)cc1,-13.67,0.01%,-7.91,–,–
